In paper PMC7862700, “An all-to-all approach to the identification of sequence-specific readers for epigenetic DNA modifications on cytosine”:

What was measured:
Experiment in all cases: DAPPL (digital affinity profiling via proximity ligation, sequencing); 10 mM Tris-HCl pH 7.5, 50 mM NaCl, 1 mM DTT, 4% glycerol, room temperature, 30 min; GST-TFs on glutathione beads, 16-mer random dsDNA library, 0.1% formaldehyde crosslink after washing; high values mean tight binding
FEV = target: T1, FEV (Homo sapiens, UniProt Q99581 1-238); conditions: protein: recombinant; tags: N-terminal GST; dsDNA, one strand shown
T1 sequence: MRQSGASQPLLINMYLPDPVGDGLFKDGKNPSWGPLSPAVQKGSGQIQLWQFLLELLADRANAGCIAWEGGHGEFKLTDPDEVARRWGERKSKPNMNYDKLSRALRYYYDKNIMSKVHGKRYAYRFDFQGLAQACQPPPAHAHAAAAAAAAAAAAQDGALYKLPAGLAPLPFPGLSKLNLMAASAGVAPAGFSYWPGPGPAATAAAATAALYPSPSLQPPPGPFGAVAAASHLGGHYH
How it was run: (§1)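 Sequencing on an Illumina NextSeq500 followed washing, crosslinking with 0.1% formaldehyde, proximity ligation (BsaI/T4 ligase, 1 h, 37 °C) and PCR amplification of pools that had been incubated for 30 min at room temperature with 200 nmole of a random double-stranded 16-mer DNA library in Tris/NaCl/DTT/glycerol buffer. Each pool held DNA-barcoded human transcription factors, expressed in yeast as GST fusions and captured on glutathione beads, plus a tag-only sample. Binding signal is a hexamer's read frequency for a factor divided by its frequency in the tag-only sample.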

ETV5 = ETV5 (Homo sapiens, UniProt P41161 1-510); conditions: protein: recombinant; tags: N-terminal GST; dsDNA, one strand shown
Sequence of ETV5 (P41161 whole entry): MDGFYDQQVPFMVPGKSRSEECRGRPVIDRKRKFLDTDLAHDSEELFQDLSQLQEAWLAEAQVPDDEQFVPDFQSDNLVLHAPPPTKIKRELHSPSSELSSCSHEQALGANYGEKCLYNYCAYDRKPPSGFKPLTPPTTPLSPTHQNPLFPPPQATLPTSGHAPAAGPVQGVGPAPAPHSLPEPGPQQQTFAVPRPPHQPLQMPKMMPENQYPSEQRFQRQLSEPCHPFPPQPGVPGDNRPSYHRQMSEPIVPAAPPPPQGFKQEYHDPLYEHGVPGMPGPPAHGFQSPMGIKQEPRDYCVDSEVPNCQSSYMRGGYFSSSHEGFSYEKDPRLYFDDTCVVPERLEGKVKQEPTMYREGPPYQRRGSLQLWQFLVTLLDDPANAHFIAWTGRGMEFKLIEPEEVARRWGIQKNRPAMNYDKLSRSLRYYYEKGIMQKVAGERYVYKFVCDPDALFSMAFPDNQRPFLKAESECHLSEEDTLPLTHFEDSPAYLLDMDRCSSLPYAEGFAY
How it was run: as §1

HSF1 = HSF1 (Homo sapiens, UniProt Q00613 1-529); conditions: protein: recombinant; tags: N-terminal GST; chain copies: 3; dsDNA, one strand shown
Sequence of HSF1 (Q00613 whole entry): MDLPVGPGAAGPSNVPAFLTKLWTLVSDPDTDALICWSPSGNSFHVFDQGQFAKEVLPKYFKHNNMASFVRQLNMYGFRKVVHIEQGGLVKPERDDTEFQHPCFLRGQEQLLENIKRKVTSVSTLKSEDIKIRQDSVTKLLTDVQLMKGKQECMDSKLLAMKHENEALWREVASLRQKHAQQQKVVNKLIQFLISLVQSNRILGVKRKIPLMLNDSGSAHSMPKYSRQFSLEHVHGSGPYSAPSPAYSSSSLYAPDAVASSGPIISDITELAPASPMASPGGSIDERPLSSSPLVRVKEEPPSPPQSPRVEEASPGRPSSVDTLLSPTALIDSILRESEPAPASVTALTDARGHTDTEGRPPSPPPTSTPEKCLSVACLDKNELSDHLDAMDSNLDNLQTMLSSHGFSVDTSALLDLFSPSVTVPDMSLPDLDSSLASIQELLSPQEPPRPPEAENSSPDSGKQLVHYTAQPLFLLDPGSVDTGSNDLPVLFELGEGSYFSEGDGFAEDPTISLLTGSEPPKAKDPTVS
How it was run: as §1

SPIC = target: T2, SPIC (Homo sapiens, UniProt Q8N5J4 1-248); conditions: protein: recombinant; tags: N-terminal GST; dsDNA, one strand shown
T2 sequence: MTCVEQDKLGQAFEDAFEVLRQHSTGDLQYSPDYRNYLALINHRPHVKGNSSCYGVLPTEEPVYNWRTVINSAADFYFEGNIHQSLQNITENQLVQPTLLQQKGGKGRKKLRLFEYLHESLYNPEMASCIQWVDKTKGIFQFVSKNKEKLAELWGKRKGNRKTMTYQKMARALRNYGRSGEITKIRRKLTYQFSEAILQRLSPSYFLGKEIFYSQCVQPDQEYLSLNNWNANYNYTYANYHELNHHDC
How it was run: as §1

ELF4 = ELF4 (Homo sapiens, UniProt Q99607 1-663); conditions: protein: recombinant; tags: N-terminal GST; dsDNA, one strand shown
Sequence of ELF4 (Q99607 whole entry): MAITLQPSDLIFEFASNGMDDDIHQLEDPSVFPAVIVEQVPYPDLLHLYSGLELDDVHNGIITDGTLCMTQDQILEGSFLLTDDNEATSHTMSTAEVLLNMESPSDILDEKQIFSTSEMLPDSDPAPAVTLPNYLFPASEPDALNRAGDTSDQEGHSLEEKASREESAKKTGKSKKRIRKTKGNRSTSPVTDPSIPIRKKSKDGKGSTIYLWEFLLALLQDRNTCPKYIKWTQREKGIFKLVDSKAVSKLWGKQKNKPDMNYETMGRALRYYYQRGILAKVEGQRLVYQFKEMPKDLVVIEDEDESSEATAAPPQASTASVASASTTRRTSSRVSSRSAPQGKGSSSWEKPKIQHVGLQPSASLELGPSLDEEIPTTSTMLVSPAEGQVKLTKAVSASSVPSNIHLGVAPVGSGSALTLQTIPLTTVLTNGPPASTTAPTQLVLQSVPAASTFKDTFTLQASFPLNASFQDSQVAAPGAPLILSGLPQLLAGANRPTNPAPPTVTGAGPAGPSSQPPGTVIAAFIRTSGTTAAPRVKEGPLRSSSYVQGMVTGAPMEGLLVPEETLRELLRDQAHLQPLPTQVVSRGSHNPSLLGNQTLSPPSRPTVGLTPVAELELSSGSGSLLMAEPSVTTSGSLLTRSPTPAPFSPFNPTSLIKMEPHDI
How it was run: as §1

ELK4 = target: T3, ELK4 (Homo sapiens, UniProt P28324-2 1-405); conditions: protein: recombinant; tags: N-terminal GST; dsDNA, one strand shown
T3 sequence: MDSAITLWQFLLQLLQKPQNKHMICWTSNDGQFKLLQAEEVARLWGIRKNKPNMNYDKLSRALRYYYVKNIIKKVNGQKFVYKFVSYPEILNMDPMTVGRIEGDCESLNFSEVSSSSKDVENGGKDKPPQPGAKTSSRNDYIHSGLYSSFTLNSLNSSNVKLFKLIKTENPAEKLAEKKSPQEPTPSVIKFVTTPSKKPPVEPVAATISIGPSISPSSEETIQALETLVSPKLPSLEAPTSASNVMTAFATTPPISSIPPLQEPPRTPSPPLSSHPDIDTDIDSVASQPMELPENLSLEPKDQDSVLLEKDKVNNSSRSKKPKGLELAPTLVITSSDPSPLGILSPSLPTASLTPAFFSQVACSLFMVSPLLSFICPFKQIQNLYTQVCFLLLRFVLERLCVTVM
How it was run: as §1

ETV2 = target: T4, ETV2 (Homo sapiens, UniProt O00321 1-342); conditions: protein: recombinant; tags: N-terminal GST; dsDNA, one strand shown
T4 sequence: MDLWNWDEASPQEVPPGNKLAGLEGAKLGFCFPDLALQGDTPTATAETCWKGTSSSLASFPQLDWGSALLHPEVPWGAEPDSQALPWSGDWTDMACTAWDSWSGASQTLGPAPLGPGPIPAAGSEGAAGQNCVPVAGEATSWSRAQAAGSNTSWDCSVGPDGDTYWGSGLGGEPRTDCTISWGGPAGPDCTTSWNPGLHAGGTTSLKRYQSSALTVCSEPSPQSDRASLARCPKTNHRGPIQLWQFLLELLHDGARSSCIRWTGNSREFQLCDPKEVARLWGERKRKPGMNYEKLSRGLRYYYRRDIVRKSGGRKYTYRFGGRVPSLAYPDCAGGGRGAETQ
How it was run: as §1

ELF3 = target: T5, ELF3 (Homo sapiens, UniProt P78545 1-371); conditions: protein: recombinant; tags: N-terminal GST; dsDNA, one strand shown
T5 sequence: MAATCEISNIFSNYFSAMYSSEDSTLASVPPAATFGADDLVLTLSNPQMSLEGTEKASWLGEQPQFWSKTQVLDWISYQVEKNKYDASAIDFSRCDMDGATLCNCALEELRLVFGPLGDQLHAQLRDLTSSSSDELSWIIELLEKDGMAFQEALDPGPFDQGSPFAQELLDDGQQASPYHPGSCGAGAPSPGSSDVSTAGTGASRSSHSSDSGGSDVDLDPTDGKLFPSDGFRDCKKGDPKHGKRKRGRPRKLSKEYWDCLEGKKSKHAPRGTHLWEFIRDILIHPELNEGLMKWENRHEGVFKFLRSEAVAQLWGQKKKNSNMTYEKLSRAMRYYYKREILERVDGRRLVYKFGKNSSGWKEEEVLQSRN
How it was run: as §1

CRX = CRX (Homo sapiens, UniProt O43186 1-299); conditions: protein: recombinant; tags: N-terminal GST; dsDNA, one strand shown
Sequence of CRX (O43186 whole entry): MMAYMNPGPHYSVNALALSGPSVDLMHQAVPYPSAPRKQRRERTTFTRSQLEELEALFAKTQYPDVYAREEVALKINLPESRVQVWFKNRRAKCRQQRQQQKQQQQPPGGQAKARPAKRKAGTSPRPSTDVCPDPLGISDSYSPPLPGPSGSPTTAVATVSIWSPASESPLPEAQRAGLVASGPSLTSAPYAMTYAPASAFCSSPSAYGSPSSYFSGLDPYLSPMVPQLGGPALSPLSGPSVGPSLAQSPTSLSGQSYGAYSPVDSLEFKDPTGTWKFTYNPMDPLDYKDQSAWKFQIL
How it was run: as §1

ETV1 = ETV1 (Homo sapiens, UniProt P50549 1-477); conditions: protein: recombinant; tags: N-terminal GST; dsDNA, one strand shown
Sequence of ETV1 (P50549 whole entry): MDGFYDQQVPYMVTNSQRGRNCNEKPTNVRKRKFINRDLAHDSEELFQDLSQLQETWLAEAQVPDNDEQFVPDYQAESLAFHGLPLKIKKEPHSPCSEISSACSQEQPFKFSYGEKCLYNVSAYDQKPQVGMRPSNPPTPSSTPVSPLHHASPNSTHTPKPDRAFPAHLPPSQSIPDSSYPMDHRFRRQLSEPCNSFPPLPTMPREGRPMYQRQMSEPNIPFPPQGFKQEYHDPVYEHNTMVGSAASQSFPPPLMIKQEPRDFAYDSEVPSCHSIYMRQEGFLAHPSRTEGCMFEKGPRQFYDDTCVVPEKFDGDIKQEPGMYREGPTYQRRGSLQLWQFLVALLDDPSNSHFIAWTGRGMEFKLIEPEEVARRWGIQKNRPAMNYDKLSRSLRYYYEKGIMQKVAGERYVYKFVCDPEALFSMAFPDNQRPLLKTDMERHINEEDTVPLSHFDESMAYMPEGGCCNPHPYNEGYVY
How it was run: as §1

**Q.** AATTAC was tested. Which binding signal (FEV) did it give?
**A.** The binding signal was 1.25 fold enrichment (6-mer frequency, TF over GST control).

**Q.** And the binding signal (ETV5)?
**A.** Its binding signal is 1.28 fold enrichment (6-mer frequency, TF over GST control).

**Q.** What about the binding signal (HSF1) of the same sequence?
**A.** The binding signal was 1.43 fold enrichment (6-mer frequency, TF over GST control).

**Q.** What about the binding signal (SPIC) of the same sequence?
**A.** Its binding signal is 1.33 fold enrichment (6-mer frequency, TF over GST control).

**Q.** And the binding signal (ELF4)?
**A.** Its binding signal is 1.24 fold enrichment (6-mer frequency, TF over GST control).

**Q.** And the binding signal (ELK4)?
**A.** The binding signal was 1.27 fold enrichment (6-mer frequency, TF over GST control).

**Q.** What about the binding signal (ETV2) of the same sequence?
**A.** The binding signal was 1.38 fold enrichment (6-mer frequency, TF over GST control).

**Q.** And the binding signal (ELF3)?
**A.** Its binding signal is 1.36 fold enrichment (6-mer frequency, TF over GST control).

**Q.** What about the binding signal (CRX) of the same sequence?
**A.** Its binding signal is 1.74 fold enrichment (6-mer frequency, TF over GST control).

**Q.** What about the binding signal (ETV1) of the same sequence?
**A.** The binding signal was 1.34 fold enrichment (6-mer frequency, TF over GST control).
